An excerpt weighted towards active compounds, which were near 19% of everything screened.
HT1080 IDH1KD tx – qHTS for induction of synthetic lethality in tumor cells producing 2HG: qHTS for the HT-1080-IDH1KD cell line; Potency, µM (top dose mostly 46.1 µM), for inactives: at the top dose activity, negative = toxicity, usual class: cytotoxic; HT-1080 IDH1 knockdown viability, ATP luminescence, 48 h; actives 2% (n = 360,000);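 note: potency is the fitted concentration of half-maximal effect; 0% = DMSO wells and -100% = cell-free medium wells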
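Knockdown cells (IDH1KD HT-1080) received compounds 2 h after plating at 750 cells/well and were kept 48 h at 37 °C in 5% FBS RPMI. A CellTiter-Glo luminescence read gave % activity for curve fitting.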
HT1080-NT tox – qHTS for induction of synthetic lethality in tumor cells producing 2HG: qHTS for the HT-1080-NT fibrosarcoma cell line; HT-1080-NT fibrosarcoma viability, CellTiter-Glo ATP luminescence, 48 h; Potency, µM (titrated, usually from 46.1 µM), for the others: at the highest dose activity, negative = less viability, hits mostly cytotoxic; actives 1.6% (n = 360,000); AID 686970, 2013;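 note: NT is the 2HG producing partner of a matched IDH1 knockdown line; potency is the fitted concentration of half-maximal effect; 0% = DMSO-treated cells and -100% = media-only wells without cells; nearly all actives have a fitted effect of over 55% in size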
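Luminescent CellTiter-Glo readout after 48 hours of compound exposure at 37 degrees C defined viability of HT-1080-NT cells. Activity was normalized to DMSO wells and cell-free media wells; concentration-response curves were fitted and assigned curve classes.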
DT40 TDP1 CPT – qHTS for Inhibitors of human tyrosyl-DNA phosphodiesterase 1 (TDP1): qHTS in cells in presence of CPT | chicken DT40 Tdp1-/-;hTDP1 cells + 20 nM CPT, ATP luminescence, 48 h | Potency, µM (series often up to 46.2 µM), without a hit: at the highest dose activity change, negative = growth inhibition, actives largely listed as inhibitors | actives 12% (n = 420,000) | AID 686979, 2013; note: potency is the fitted concentration of half-maximal effect; nearly all actives have a fitted effect of over 55% in size
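Chicken DT40 Tdp1-/- cells stably complemented with human TDP1 were seeded at 400 cells/well in medium containing 20 nM camptothecin, exposed to pin-transferred compounds, and grown at 37 °C for at least 48 hr. Viability was read as ATP luminescence.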
IL-1B inflam inh – qHTS for Inhibitors of Inflammasome Signaling: IL-1-beta AlphaLISA Primary Screen | THP-1 LPS/ATP IL-1B secretion, AlphaLISA, 16 h; active compounds read low | activity change, % at 57.5 µM | actives 4.7% (n = 360,000); in the data active = activity change below about -50%; inconclusive = mostly about -30% to -49%
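THP-1 cells pretreated 1 hr with compounds (up to 57.5 uM final), then stimulated with LPS (250 ng/mL final) plus ATP (1.25 mM final); secreted IL-1B measured by AlphaLISA after 16 hr, decreased signal indicating inhibition.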
DT40 TDP1 no CPT – qHTS for Inhibitors of human tyrosyl-DNA phosphodiesterase 1 (TDP1): qHTS in cells in absence of CPT. DT40 Tdp1-/- hTDP1 cells, no CPT, ATP luminescence, 48 h. Potency, µM (doses to about 46.2 µM), for the others: at the top dose activity change, negative = growth inhibition, actives largely listed as inhibitors. actives 15% (n = 420,000); note: potency is the fitted concentration of half-maximal effect; nearly all actives have a fitted effect of over 55% in size
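Stably hTDP1-transfected Tdp1-null chicken DT40 cells were treated with library compounds minus camptothecin and grown for at least 48 hr at 37 °C, after which cellular ATP was quantified by luminescence.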
An asterisk follows results filed as active. Unless noted, calls come from the whole dose curve; as a rule, active = well fitted curve in the direction sought with a large enough effect; inconclusive = small, poorly fitted or top-dose-only effect, or another doubt; inactive = no such curve, though single readings can be large; an effect the other way counts as inactive or inconclusive. Unless noted, % is set by controls: 0 for no effect and ±100 for the full control effect.

Screening C[C@@H](Cc1ccc(OCC(=O)O)cc1)NC[C@H](O)c1cccc(Cl)c1 returned DT40 TDP1 CPT 1% and DT40 TDP1 no CPT -15%.
`Cc1cc2oc(=O)cc(-c3cc4ccccc4o3)c2cc1OC(=O)N(C)C` gave HT1080 IDH1KD tx -1%, HT1080-NT tox -13%, DT40 TDP1 CPT 15µM*, IL-1B inflam inh 24 and DT40 TDP1 no CPT inconclusive.
For O=c1ccc2cc(O[C@@H]3O[C@@H](CO)[C@H](O)[C@@H](O)[C@@H]3O)c(O)cc2o1 the results were HT1080 IDH1KD tx 0%, HT1080-NT tox 8%, DT40 TDP1 CPT 1%, IL-1B inflam inh 47 and DT40 TDP1 no CPT 29%.
For CCOC(=O)[C@]12Cc3c(cc(OC)c(OC)c3OC)[C@H]1N(CCC(=O)OC)C(=O)c1ccccc12 the results were HT1080 IDH1KD tx inconclusive, HT1080-NT tox inconclusive, DT40 TDP1 CPT 18µM*, IL-1B inflam inh -116* and DT40 TDP1 no CPT 16µM*.
Screening O=C1NC(=O)C(=CN2CCc3ccccc32)C(=O)N1 returned HT1080 IDH1KD tx -4%, HT1080-NT tox 6%, DT40 TDP1 CPT inconclusive, IL-1B inflam inh -6 and DT40 TDP1 no CPT -5%.
`CNC(=O)Oc1c(C)[nH]ccc1=O` gave HT1080 IDH1KD tx -2%, HT1080-NT tox -1%, DT40 TDP1 CPT 1%, IL-1B inflam inh -15 and DT40 TDP1 no CPT 0%.
Screening Cc1ccc(-n2nc3c(N4CCC(C(=O)NCc5ccccc5Cl)CC4)nnc(C)c3c2C)cc1 returned DT40 TDP1 CPT 15µM* and DT40 TDP1 no CPT 5.8µM*.
Cc1cc(C=C2C(=O)NC(=S)NC2=O)c(C)n1-c1ccc2c(c1)OCO2 was read as HT1080 IDH1KD tx inconclusive, HT1080-NT tox -21%, DT40 TDP1 CPT inconclusive, IL-1B inflam inh -101* and DT40 TDP1 no CPT inconclusive.
Screening Cc1ccnc(-n2c(C)nc3ccccc3c2=O)c1 returned HT1080 IDH1KD tx 8%, HT1080-NT tox -2%, DT40 TDP1 CPT -28%, IL-1B inflam inh 21 and DT40 TDP1 no CPT inconclusive.
For COc1ccc(CCNCc2sccc2C)cc1 the results were HT1080 IDH1KD tx 2%, HT1080-NT tox 0%, DT40 TDP1 CPT inconclusive, IL-1B inflam inh inconclusive and DT40 TDP1 no CPT -5%.
`COC(=O)C(Cl)C(=O)OC` gave DT40 TDP1 CPT 0% and DT40 TDP1 no CPT 1%.
For Cc1cc(C)n2c(Nc3ccc4c(c3)OCCO4)c(-c3cc4ccccc4o3)nc2n1 the results were HT1080 IDH1KD tx -9%, HT1080-NT tox -8%, DT40 TDP1 CPT inconclusive, IL-1B inflam inh 19 and DT40 TDP1 no CPT 21µM*.
For COc1ccc(NC(=O)c2cccn(Cc3ccc(Cl)cc3)c2=O)c(OC)c1 the results were DT40 TDP1 CPT inconclusive and DT40 TDP1 no CPT -27%.
For Cc1c(CCNS(=O)(=O)c2ccccc2)sc2nc(-c3ccc(Cl)cc3)nn12 the results were DT40 TDP1 CPT 7.3µM* and DT40 TDP1 no CPT 9.2µM*.
COc1ccc(-n2nc(C(=O)NCC(=O)N3CCC4(CC3)OCCO4)c3ccccc3c2=O)c(OC)c1 was read as HT1080 IDH1KD tx -3%, HT1080-NT tox 3%, DT40 TDP1 CPT -12%, IL-1B inflam inh -19 and DT40 TDP1 no CPT -18%.

Screening results: PubChem, National Center for Advancing Translational Sciences (NCATS)
